# Measurements published in PubChem BioAssay (Tox21).
# Where “and” joins values, the source holds several entries; their conditions need not be identical. Equal values may be shown once. Results filed as inconclusive are left out. Where a call stands in place of a potency, no number is given. Some structures have more than one record in an assay (separate samples or runs), and their calls can disagree. Calls of active or inactive are those of the source. Calls follow the shape of the dose curve; as a rule, active = well fitted cell-killing curve with a large enough effect in the repeat runs; inconclusive = weak or mixed curves, or effect the other way; inactive = flat fitted curve, though single readings scatter.
# Experiment: qHTS RealTime-Glo MT Cell Viability Assay in HEK293 cells - 8 hour (AID 1224887); also: nearly all actives have a fitted effect of over 50% in size; as to activity change, negative = cytotoxicity: top concentration of the series differs between compounds
# Details: RealTime-Glo luminescence; series mostly up to 76.8 µM; activity change, negative = cytotoxicity: at the top concentration
# Text: U.S. Tox21 Program National Center for Advancing Translational Sciences [NCATS] NIH Chemical Genomics Center [NCGC] U.S. Environmental Protection Agency [EPA] National Institutes of Environmental Health Sciences [NIEHS] National Toxicology Program [NTP] U.S. Food and Drug Administration [FDA] Tox21 Assay Overview: Measure of cell viability is critical in the cell-base assay. Analysis of cell viability is necessary for the characterization of cell responses to cytotoxic drugs and environmental stress. A RealTime-Glo MT Cell Viability Assay to monitor cell viability in real time of continues cell culture during 40 hours of compound treatment was used to screen Tox21 10K library compounds in Hek293 cells. The RealTime-Glo MT Cell Viability Assay is a nonlytic, homogeneous, bioluminescent method to measure cell viability in real time using a simple, plate-based method. The assay involves adding NanoLuc luciferase and a cell-permeant prosubstrate to cells in culture. Viable cells reduce the proprietary prosubstrate to generate a substrate for NanoLuc luciferase. This substrate diffuses from cells into the surrounding culture medium, where it is rapidly used by the NanoLuc Enzyme to produce a luminescent signal. The signal correlates with the number of viable cells, making the assay well suited for cytotoxicity studies.
# Tox21 Assay Protocol Summary: The mixture of Hek293 cell suspension and reagents were dispensed at 600cells/6 ul/well in 1536-well tissue culture treated black solid bottom plates using a Multidrop dispenser. After the assay plates were incubated at a 37 C/5% CO2 incubator for 5 hours, 23 nL of compounds dissolved in DMSO, positive and negative controls was transferred to the assay plate by a pintool work station. The plates were incubated at 37 C for 40 hours. The luminescence intensity were measured at 0h, 8h, 16h, 24h, 32h and 40h time points using ViewLux plate reader during compound treatment.
# Potency is read from the fitted curve at half-maximal effect.
Compound,Potency,"activity change, negative = cytotoxicity"
CC(=O)[C@@]1(O)CC[C@H]2[C@@H]3C[C@H](C)C4=CC(=O)C=C[C@]4(C)[C@@]3(F)[C@@H](O)C[C@@]21C,inactive,–
CCCN1C=CN(C)C1,inactive,–
COCCOCCOCCO,inactive,–
CC(=O)Nc1ccc2c(c1)Cc1cc(NC(C)=O)ccc1-2,inactive,–
CCCCCCCCCCC(CO)CCCCCCCC (stereo not given),inactive,–
Cc1ccc(C(C)(C)C)cc1,inactive,–
COC(=O)CC(=O)OC,inactive,–
CC(=O)O[C@]1(C(C)=O)CC[C@H]2[C@@H]3C=C(C)C4=CC(=O)CC[C@]4(C)[C@H]3CC[C@@]21C,–,-26.7% (inactive)
IC(I)I,inactive,–
c1ccc2c(c1)ccc1cc3c(ccc4ccccc43)cc12,inactive,–
CC/C=C\C/C=C\C/C=C\CCCCCCCC(=O)O,inactive,–
C=CCNCC=C,inactive,–
CCCOCCO,inactive,–
NC[C@H](O)c1ccc(O)c(O)c1,inactive,–
C1CN(SSN2CCOCC2)CCO1,inactive,–
COc1ccc(C(=O)c2ccccc2O)c(O)c1,–,-1.61% [at 35.3 µM] (inactive)
Nc1ccc2c(c1)C(=O)c1ccccc1C2=O,inactive,–
[O-]/[N+](=N\O)c1ccccc1,inactive,–
CC(=O)O[C@]1(C(C)=O)CC[C@H]2[C@@H]3C=C(Cl)C4=CC(=O)CC[C@]4(C)[C@H]3CC[C@@]21C,–,-17.1% [at 35.3 µM] (inactive)
ClC/C=C/CCl,inactive,–

Compound,Potency,"activity change, negative = cytotoxicity"
c1ccc2c(c1)[nH]c1ccccc12,inactive,–
C[C@]12CC[C@@H]3c4ccc(O)cc4CC[C@H]3[C@@H]1CC[C@H]2O,–,-32.3% (inactive)
OC[C@@H](O)[C@@H](O[C@@H]1O[C@H](CO)[C@H](O)[C@H](O)[C@H]1O)[C@H](O)[C@@H](O)CO,inactive,–
Cc1ccc(C)c(O)c1,inactive,–
C=C[C@H]1CN2CC[C@H]1C[C@@H]2[C@@H](O)c1ccnc2ccc(OC)cc12,42.9 µM (active) and inactive,–
C=CCCCCCCCCCC,inactive,–
C=CC(C)(O)CCC=C(C)C (stereo not given),inactive,–
O=C(O)CCCC(=O)O,inactive,–
O=C1CCc2ccccc2O1,inactive,–
C[N+](C)(C)CCO,inactive,–
Cc1ccc(S(=O)(=O)O)cc1C,inactive,–
CCOC(=O)C(C)Oc1ccc(Oc2cnc3cc(Cl)ccc3n2)cc1 (stereo not given),14.1 µM (active) and 16.3 µM (active),–
CN(C)C,inactive,–
Brc1nc2ccccc2s1,inactive,–
C/C=C/C(=O)N(CC)c1ccccc1C,inactive,–
Nc1cc(Cl)c(N)c(Cl)c1,inactive,–
O=C(CCCN1CCC(O)(c2ccc(Cl)cc2)CC1)c1ccc(F)cc1,13.8 µM (active) and 9.52 µM (active),–
CCC(Cc1c(I)cc(I)c(N)c1I)C(=O)O (stereo not given),inactive,–
CC[C@]12CCCN3CCc4c(n(c5ccccc45)[C@@](O)(C(=O)OC)C1)[C@@H]32,inactive,–
Nc1ccc2c(O)cc(S(=O)(=O)O)cc2c1,inactive,–
